From article PMC4081100, “A DNA-binding-site landscape and regulatory network analysis for NAC transcription factors in Arabidopsis thaliana” come the findings set out here.

Common to all, as to experiment: universal protein binding microarray (PBM); transcription factors of Arabidopsis thaliana; high values mean tight binding
Details in all cases: protein: recombinant; tags: GST; chain copies: 2; dsDNA, one strand shown

One assay deals with T1, GST-ANAC092(1-176) (Arabidopsis thaliana, UniProt Q9FKA0 1-176).
T1 sequence: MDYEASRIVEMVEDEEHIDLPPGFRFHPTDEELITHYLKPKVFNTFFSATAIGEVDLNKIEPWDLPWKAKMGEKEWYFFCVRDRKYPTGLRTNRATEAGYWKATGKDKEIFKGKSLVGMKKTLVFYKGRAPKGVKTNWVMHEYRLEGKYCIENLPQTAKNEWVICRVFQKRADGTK
In a few lines: (§1)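 Binding is expressed as the normalised enrichment score (E-score). Proteins carrying a GST tag, whether NAC-domain, full-length or DNA-binding-domain forms, were induced in cells, and zinc acetate was added for zinc-finger proteins. After purification on glutathione–Sepharose 4B and quantification by A280 or anti-GST western blot, each was applied in duplicate at 200 to 500 nM final to custom all-10-mer Agilent 4 × 180K arrays made double-stranded by primer extension. Gapped and ungapped 8-mers were scored.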

The target in the next assay is T2, GST-ANAC019 NAC domain (Arabidopsis thaliana, UniProt Q9C932 14-162).
T2 sequence: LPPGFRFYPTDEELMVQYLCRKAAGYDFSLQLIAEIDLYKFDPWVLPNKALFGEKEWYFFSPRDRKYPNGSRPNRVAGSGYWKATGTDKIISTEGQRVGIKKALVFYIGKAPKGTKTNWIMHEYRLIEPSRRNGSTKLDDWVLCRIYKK
Put shortly: as §1

The next assay deals with T3, GST-ANAC055(1-171) (Arabidopsis thaliana, UniProt Q9LDY8 1-171).
T3 sequence: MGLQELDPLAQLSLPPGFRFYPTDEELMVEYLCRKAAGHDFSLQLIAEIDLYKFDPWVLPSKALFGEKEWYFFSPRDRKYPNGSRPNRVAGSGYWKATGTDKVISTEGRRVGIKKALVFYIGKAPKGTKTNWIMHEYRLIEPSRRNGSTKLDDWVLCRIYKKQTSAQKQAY
In a few lines:
as §1

A further assay concerns the target T4, GST-ATAF1 NAC domain (Arabidopsis thaliana, UniProt Q39013 7-158).
T4 sequence: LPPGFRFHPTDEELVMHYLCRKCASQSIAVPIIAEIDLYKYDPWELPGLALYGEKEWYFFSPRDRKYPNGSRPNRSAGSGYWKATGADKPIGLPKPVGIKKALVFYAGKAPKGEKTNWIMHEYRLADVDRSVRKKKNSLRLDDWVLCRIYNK
Put shortly: as §1

The target in assay [1] is T5, GST-ANAC092(1-285) full length (Arabidopsis thaliana, UniProt Q9FKA0 1-285).
T5 sequence: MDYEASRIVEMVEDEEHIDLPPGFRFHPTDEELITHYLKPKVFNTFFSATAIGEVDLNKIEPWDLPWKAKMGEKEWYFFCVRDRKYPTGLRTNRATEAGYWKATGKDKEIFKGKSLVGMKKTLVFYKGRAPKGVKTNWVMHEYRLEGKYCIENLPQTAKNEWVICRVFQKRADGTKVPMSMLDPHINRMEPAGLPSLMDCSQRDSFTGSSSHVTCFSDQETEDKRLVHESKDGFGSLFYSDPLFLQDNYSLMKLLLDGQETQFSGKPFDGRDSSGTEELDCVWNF
In a few lines:
as §1

A further assay concerns the target T6, GST-NAP(1-166) (Arabidopsis thaliana, UniProt O49255 1-166).
T6 sequence: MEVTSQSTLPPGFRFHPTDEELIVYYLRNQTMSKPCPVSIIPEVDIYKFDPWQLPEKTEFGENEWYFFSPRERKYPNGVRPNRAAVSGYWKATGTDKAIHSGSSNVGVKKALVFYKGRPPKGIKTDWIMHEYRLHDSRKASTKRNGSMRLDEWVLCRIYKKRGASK
Put shortly:
as §1

The target in the next assay is T7, GST-NST2(1-184) (Arabidopsis thaliana, UniProt Q9M274 1-184).
T7 sequence: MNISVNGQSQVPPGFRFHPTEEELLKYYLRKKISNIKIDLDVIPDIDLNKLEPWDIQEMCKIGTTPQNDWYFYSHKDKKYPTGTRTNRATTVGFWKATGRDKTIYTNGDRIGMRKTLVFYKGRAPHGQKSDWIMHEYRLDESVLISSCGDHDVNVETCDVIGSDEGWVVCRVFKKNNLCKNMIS
Put shortly: as §1

The next assay addresses T8, GST-NTL8 NAC domain (Arabidopsis thaliana, UniProt Q9XIN7 14-156).
T8 sequence: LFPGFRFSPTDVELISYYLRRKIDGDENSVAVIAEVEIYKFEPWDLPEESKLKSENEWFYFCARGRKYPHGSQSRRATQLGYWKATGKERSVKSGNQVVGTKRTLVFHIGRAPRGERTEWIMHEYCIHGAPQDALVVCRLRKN
In a few lines:
as §1

The target of another assay is T9, GST-SND1(1-203) (Arabidopsis thaliana, UniProt Q9LPI7 1-203).
T9 sequence: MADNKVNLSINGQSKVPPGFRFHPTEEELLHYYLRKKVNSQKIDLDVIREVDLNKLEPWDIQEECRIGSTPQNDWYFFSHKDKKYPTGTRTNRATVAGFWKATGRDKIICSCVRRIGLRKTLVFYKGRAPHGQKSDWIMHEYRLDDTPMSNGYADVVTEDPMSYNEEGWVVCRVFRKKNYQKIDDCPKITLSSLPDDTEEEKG
In a few lines: as §1

The next assay concerns the target T10, GST-VND3 NAC domain (Arabidopsis thaliana, UniProt Q9FH59 12-162).
T10 sequence: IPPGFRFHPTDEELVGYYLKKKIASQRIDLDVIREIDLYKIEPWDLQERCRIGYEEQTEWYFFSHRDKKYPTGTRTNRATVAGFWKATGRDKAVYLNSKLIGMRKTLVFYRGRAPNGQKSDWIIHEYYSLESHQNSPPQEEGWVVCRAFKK
In a few lines: as §1

In another assay the target is T11, GST-VND7 NAC domain (Arabidopsis thaliana, UniProt Q9C8W9 9-158).
T11 sequence: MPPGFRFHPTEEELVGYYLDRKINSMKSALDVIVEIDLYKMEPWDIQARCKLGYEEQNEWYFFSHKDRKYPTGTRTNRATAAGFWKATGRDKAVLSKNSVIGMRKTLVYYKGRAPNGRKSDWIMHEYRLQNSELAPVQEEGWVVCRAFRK
Put shortly: as §1

ACGGAACT: the binding signal with GST-ANAC092(1-176) stood at 0.292 E-score; in the assay with GST-ANAC019 NAC domain it was 0.468 E-score; in the assay with GST-ANAC055(1-171), 0.438 E-score; with GST-ATAF1 NAC domain it was 0.392 E-score; in assay [1], 0.277 E-score; with GST-NAP(1-166), 0.452 E-score. Also, the binding signal turned out to be 0.159 E-score in the assay with GST-NST2(1-184); 0.109 E-score in the assay with GST-NTL8 NAC domain; 0.178 E-score in the assay with GST-SND1(1-203); 0.417 E-score with GST-VND3 NAC domain; 0.445 E-score in the assay with GST-VND7 NAC domain.

With AGCACGCA, the binding signal amounted to 0.435 E-score in the assay with GST-ANAC092(1-176); 0.333 E-score with GST-ANAC019 NAC domain; 0.281 E-score in the assay with GST-ANAC055(1-171); 0.31 E-score with GST-ATAF1 NAC domain; 0.453 E-score in assay [1]; 0.282 E-score with GST-NAP(1-166). Further, the binding signal came out at 0.222 E-score with GST-NST2(1-184); 0.0609 E-score with GST-NTL8 NAC domain; 0.343 E-score in the assay with GST-SND1(1-203); 0.301 E-score with GST-VND3 NAC domain; 0.216 E-score with GST-VND7 NAC domain.

With AAATACGT, the binding signal with GST-ANAC092(1-176) is 0.196 E-score; with GST-ANAC019 NAC domain, 0.226 E-score; in the assay with GST-ANAC055(1-171), 0.244 E-score; in the assay with GST-ATAF1 NAC domain it was 0.346 E-score; in assay [1], 0.35 E-score; in the assay with GST-NAP(1-166) it was 0.29 E-score. In addition, the binding signal amounted to 0.209 E-score with GST-NST2(1-184); 0.101 E-score with GST-NTL8 NAC domain; 0.21 E-score in the assay with GST-SND1(1-203); 0.408 E-score with GST-VND3 NAC domain; 0.263 E-score with GST-VND7 NAC domain.

With ACGGCAAT, the binding signal with GST-ANAC092(1-176) stood at 0.298 E-score; with GST-ANAC019 NAC domain it was 0.409 E-score; in the assay with GST-ANAC055(1-171), 0.375 E-score; in the assay with GST-ATAF1 NAC domain, 0.283 E-score; in [1] it was 0.366 E-score; with GST-NAP(1-166), 0.236 E-score. The binding signal in the assay with GST-NST2(1-184) amounted to 0.286 E-score; with GST-NTL8 NAC domain, 0.188 E-score; with GST-SND1(1-203) it was 0.226 E-score; in the assay with GST-VND3 NAC domain, 0.3 E-score; with GST-VND7 NAC domain, 0.317 E-score.

TACGGCAA: the binding signal in the assay with GST-ANAC092(1-176) stood at 0.409 E-score; in the assay with GST-ANAC019 NAC domain it was 0.409 E-score; with GST-ANAC055(1-171) it was 0.363 E-score; with GST-ATAF1 NAC domain, 0.381 E-score; in [1], 0.422 E-score; with GST-NAP(1-166), 0.362 E-score. The binding signal with GST-NST2(1-184) was 0.212 E-score; with GST-NTL8 NAC domain, 0.192 E-score; with GST-SND1(1-203), 0.381 E-score; with GST-VND3 NAC domain, 0.417 E-score; with GST-VND7 NAC domain it was 0.419 E-score.

For the sequence CTCACGCA, the binding signal is 0.416 E-score with GST-ANAC092(1-176); 0.359 E-score with GST-ANAC019 NAC domain; 0.211 E-score with GST-ANAC055(1-171); 0.0962 E-score with GST-ATAF1 NAC domain; 0.41 E-score in assay [1]; 0.171 E-score with GST-NAP(1-166). For the same sequence, the binding signal worked out at 0.22 E-score with GST-NST2(1-184); 0.0698 E-score with GST-NTL8 NAC domain; 0.286 E-score with GST-SND1(1-203); 0.194 E-score in the assay with GST-VND3 NAC domain; 0.193 E-score in the assay with GST-VND7 NAC domain.

Take GTAACGTA: the binding signal is 0.451 E-score with GST-ANAC092(1-176); 0.367 E-score in the assay with GST-ANAC019 NAC domain; 0.189 E-score in the assay with GST-ANAC055(1-171); 0.322 E-score in the assay with GST-ATAF1 NAC domain; 0.467 E-score in assay [1]; 0.315 E-score with GST-NAP(1-166). For the same sequence, the binding signal is 0.321 E-score with GST-NST2(1-184); 0.13 E-score in the assay with GST-NTL8 NAC domain; 0.489 E-score in the assay with GST-SND1(1-203); 0.338 E-score with GST-VND3 NAC domain; 0.402 E-score with GST-VND7 NAC domain.
